PubChem BioAssay (EPA / NIEHS)
Records with an inconclusive call do not appear. Calls of active or inactive are those of the source. How the source made its calls, unless noted: active means hit-call score of the fitted dose curve at least 0.9, where 1 is the maximum; inactive means score below 0.9.

What was measured:
PGR (gene 5241) = PGR (gene 5241) (UniProt P06401); test: TOX21_PR_BLA_Followup_Antagonist_ratio: Tox21 HEK293 Progesterone Receptor (PR) Antagonism Beta-lactamase Follow-Up Assay, Ratio (AID 2283934; active means hit-call score of the fitted dose curve at least 0.9, where 1 is the maximum)
PGR (gene 5241), sequence (P06401 whole entry, looked up): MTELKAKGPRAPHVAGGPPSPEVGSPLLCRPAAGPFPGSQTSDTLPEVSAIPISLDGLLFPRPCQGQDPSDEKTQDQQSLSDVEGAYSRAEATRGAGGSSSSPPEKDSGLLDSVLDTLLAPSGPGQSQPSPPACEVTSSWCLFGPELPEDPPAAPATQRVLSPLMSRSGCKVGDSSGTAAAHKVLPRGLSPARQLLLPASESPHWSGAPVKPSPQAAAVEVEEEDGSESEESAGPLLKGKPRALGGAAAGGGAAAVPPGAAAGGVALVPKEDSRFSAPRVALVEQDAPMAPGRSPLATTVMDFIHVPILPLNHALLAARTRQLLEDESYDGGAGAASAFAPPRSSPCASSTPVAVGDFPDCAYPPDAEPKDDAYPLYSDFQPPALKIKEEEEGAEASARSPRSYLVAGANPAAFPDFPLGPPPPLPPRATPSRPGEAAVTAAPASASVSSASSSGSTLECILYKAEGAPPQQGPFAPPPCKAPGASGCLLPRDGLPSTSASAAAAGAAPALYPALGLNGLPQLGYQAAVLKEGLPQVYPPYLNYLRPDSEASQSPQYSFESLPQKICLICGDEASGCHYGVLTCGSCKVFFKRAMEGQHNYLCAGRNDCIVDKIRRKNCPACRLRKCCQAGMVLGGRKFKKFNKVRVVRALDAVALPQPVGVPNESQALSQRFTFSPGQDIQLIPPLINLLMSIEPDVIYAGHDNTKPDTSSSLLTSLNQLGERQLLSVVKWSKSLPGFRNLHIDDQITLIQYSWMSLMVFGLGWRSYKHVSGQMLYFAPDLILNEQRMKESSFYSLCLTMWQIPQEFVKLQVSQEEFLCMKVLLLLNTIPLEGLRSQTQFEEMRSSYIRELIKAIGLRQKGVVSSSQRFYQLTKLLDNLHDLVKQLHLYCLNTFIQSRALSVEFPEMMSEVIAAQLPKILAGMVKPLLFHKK
Summary of the method: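 PR-UAS-bla HEK293T cells in medium with 2% charcoal-stripped FBS were treated with compounds plus 1 nM (final) promegestone (R5020) for 16 hr at 37C. LiveBLAzer B/G FRET substrate was then added for 2 h at room temperature; signal is cleaved/uncleaved substrate ratio versus DMSO.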

[1] = TOX21_PR_BLA_Followup_Antagonist_viability: Viability Assessment in the Tox21 HEK293 Progesterone Receptor (PR) Antagonism Beta-lactamase Follow-Up Assay (AID 2283936; active means hit-call score of the fitted dose curve at least 0.9, where 1 is the maximum;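 further: hits lower the luminescence signal meaning cytotoxicity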)
Summary of the method: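 PR-UAS-bla HEK293T cells (3,000/well, 2% charcoal-stripped FBS) given compound plus R5020 agonist, 16 h at 37C. CellTiter-Glo added after bla read, 30 min at room temperature; luminescence loss indicates cytotoxicity.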

[2] = CEETOX_H295R_CORTISOL_noMTC: CeeTox H295R High-throughput Steroidogenesis Assay for Cortisol, maximum tolerated concentration (MTC) filtered results only (AID 2283916); conditions: actives raise or lower the signal
Summary of the method: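 Cortisol secretion measured by LC-MS/MS after 48 h chemical treatment (final 0.1% DMSO) of forskolin-primed (10 uM, 48 h) H295R cells; gain or loss fitted relative to DMSO, without maximum-tolerated-concentration filtering.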

[3] = CEETOX_H295R_CORTIC_noMTC: CeeTox H295R High-throughput Steroidogenesis Assay for Corticosterone (CORTIC), maximum tolerated concentration (MTC) filtered results only (AID 2283917); conditions: actives raise or lower the signal
Method: CEETOX_H295R is a cell-based, multiplexed-readout assay that uses H295R, a human adrenal gland cell line, with measurements taken at 48 hours after chemical dosing in a 96-well plate.CEETOX_H295R_CORTIC_noMTC is one of 12 assay component(s) measured or calculated from the CEETOX_H295R assay (11 hormones and 1 viability assay). It is designed to make measurements of hormone induction, a form of inducible reporter, as detected with absorbance signals by HPLC-MS-MS technology. The concentrations for these components have not been pre-filtered for the maximum tolerated concentration (MTC) based on the MTT assay (_noMTC).Data from the assay component CEETOX_H295R_CORTIC_noMTC was analyzed into 1 assay endpoint. This assay endpoint, CEETOX_H295R_CORTIC_noMTC, was analyzed with bidirectional fitting relative to DMSO as the negative control and baseline of activity. Using a type of inducible reporter, gain or loss-of-signal activity using HPLC-MS-MS was used to understand synthesis of Corticosterone in H295R cell line at 48hr of chemical exposure, without filtering concentrations for maximum tolerated concentration (MTC). To generalize the intended target to other relatable targets, this assay endpoint is annotated to the steroid hormone intended target family, where the subfamily is glucocorticoids.
Cell culture and media preparation procedures were conducted in accordance with OECD Test No. 456 guidelines, with minor modifications. H295R cells (ATCC CRL-2128) were expanded for 5 passages and frozen in batches in liquid nitrogen. […] For steroid quantification, media samples were shipped to OpAns, LLC (Durham, NC) on dry ice, and samples were thawed to room temperature prior to liquid-liquid extraction. […] Steroid hormones were separated by HPLC, eluted using a reverse phase C18 gradient with electrospray positive ionization, followed by quantification by tandem mass spectrometry (MS/MS). Data were acquired on a MassHunter Workstation Acquisition version B03.01 (Agilent Technologies, Inc.) and processed using MassHunter Quantitative Analysis for QQQ. Accuracy was determined for each hormone analyte from 3 standards to determine upper and lower limits of quantification (ULOQ and LLOQ, respectively) using a 7-point standard curve. Precision and accuracy of the extraction and quantification methods were calculated as the percent relative standard deviation (%RSD) of the spiked standards and percent spiked standard recovered, respectively. The goal was to achieve 100% accuracy (i.e., recover all spiked-in standard at quantification with minimal loss during run time) and good precision (i.e., have %RSD <15% to ensure reproducibility). Test medium was removed following chemical exposure, and cell viability was evaluated in the same wells by MTT. […]

[4] = CEETOX_H295R_DOC_noMTC: CeeTox H295R High-throughput Steroidogenesis Assay for DOC, maximum tolerated concentration (MTC) filtered results only (AID 2283918); conditions: actives raise or lower the signal
Summary of the method: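 11-Deoxycorticosterone secreted by human adrenal H295R cells quantified by HPLC-MS/MS after 48 h chemical exposure (0.1% DMSO), following 48 h 10 uM forskolin prestimulation. Concentrations not filtered by MTT-derived MTC; bidirectional fitting.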

[5] = CEETOX_H295R_PROG_noMTC: CeeTox H295R High-throughput Steroidogenesis Assay for Progesterone (PROG), maximum tolerated concentration (MTC) filtered results only (AID 2283920); conditions: actives raise or lower the signal
Summary of the method: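 H295R cells; forskolin 10 uM x 48 h prestim; test cpd 48 h, 0.1% DMSO final; media progesterone via LC-MS/MS; bidirectional fit vs DMSO; no MTT-based MTC filter applied.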

[6] = CEETOX_H295R_ESTRADIOL_noMTC: CeeTox H295R High-throughput Steroidogenesis Assay for Estradiol, maximum tolerated concentration (MTC) filtered results only (AID 2283919); conditions: actives raise or lower the signal
Summary of the method: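 H295R human adrenal cells pre-stimulated 48 h with 10 uM forskolin, then exposed 48 h to chemical (0.1% DMSO final). Estradiol in medium measured by HPLC-MS/MS after MTBE extraction and dansyl derivatization; bidirectional fit versus DMSO, concentrations not MTT-filtered.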

[7] = CEETOX_H295R_ESTRONE_noMTC: CeeTox H295R High-throughput Steroidogenesis Assay for Estrone, maximum tolerated concentration (MTC) filtered results only (AID 2283921); conditions: actives raise or lower the signal
Summary of the method: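 H295R cells prestimulated 48 h with 10 uM forskolin, then exposed 48 h to chemical in 0.1% DMSO; medium estrone measured by HPLC-MS/MS after MTBE extraction and dansyl derivatization, fitted bidirectionally versus DMSO without MTT-based MTC filtering.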

[8] = TOX21_PR_BLA_Followup_Agonist_viability: Viability Assessment in the Tox21 HEK293 Progesterone Receptor (PR) Agonism Beta-lactamase Follow-Up Assay (AID 2283935; active means hit-call score of the fitted dose curve at least 0.9, where 1 is the maximum;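 further: signal loss means lower viability so actives are cytotoxic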)
Summary of the method: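 PR-UAS-bla HEK293T cells in 2% charcoal-stripped FBS medium, compound added after 6 hr plating, 16 hr at 37C/5% CO2. After bla FRET read, CellTiter-Glo added; luminescence read after 30 min at room temperature; signal loss marks cytotoxicity.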

[9] = CEETOX_H295R_TESTO_noMTC: CeeTox H295R High-throughput Steroidogenesis Assay for Testosterone (TESTO), maximum tolerated concentration (MTC) filtered results only (AID 2283924); conditions: actives raise or lower the signal
Method: CEETOX_H295R is a cell-based, multiplexed-readout assay that uses H295R, a human adrenal gland cell line, with measurements taken at 48 hours after chemical dosing in a 96-well plate.CEETOX_H295R_TESTO_noMTC is one of 12 assay component(s) measured or calculated from the CEETOX_H295R assay (11 hormones and 1 viability assay). It is designed to make measurements of hormone induction, a form of inducible reporter, as detected with absorbance signals by HPLC-MS-MS technology. The concentrations for these components have not been pre-filtered for the maximum tolerated concentration (MTC) based on the MTT assay (_noMTC).Data from the assay component CEETOX_H295R_TESTO_noMTC was analyzed into 1 assay endpoint. This assay endpoint, CEETOX_H295R_TESTO_noMTC, was analyzed with bidirectional fitting relative to DMSO as the negative control and baseline of activity. […]
Cell culture and media preparation procedures were conducted in accordance with OECD Test No. 456 guidelines, with minor modifications. […] For steroid quantification, media samples were shipped to OpAns, LLC (Durham, NC) on dry ice, and samples were thawed to room temperature prior to liquid-liquid extraction. […] Steroid hormones were separated by HPLC, eluted using a reverse phase C18 gradient with electrospray positive ionization, followed by quantification by tandem mass spectrometry (MS/MS). […]

CCOP(=S)(Oc1ccc([N+](=O)[O-])cc1)c1ccccc1 (centres undefined)
AC50 (PGR (gene 5241)): 5.36 µM (active)
outcome [1]: inactive

CCOC(=O)c1ccccc1C(=O)OCC
outcome [2]: inactive
outcome [3]: inactive
outcome [4]: inactive
outcome [5]: inactive

CCOC(=O)c1ccccc1N
outcome [2]: inactive
outcome [3]: inactive
outcome [4]: inactive
outcome [6]: inactive
outcome [5]: inactive
outcome [7]: inactive

CCOP(=S)(OCC)SCSc1ccc(Cl)cc1
AC50 (PGR (gene 5241)): 9.94 µM (active)
outcome [8]: inactive
outcome [1]: inactive

CO/N=C(/C(=O)OC)c1ccccc1COc1ccccc1C
AC50 (PGR (gene 5241)): 37.1 µM (active)
outcome [8]: inactive
outcome [1]: inactive

CCOc1ccc(C(C)(C)COCc2cccc(Oc3ccccc3)c2)cc1
outcome [2]: inactive
outcome [3]: inactive
outcome [4]: inactive
outcome [6]: inactive
outcome [5]: inactive
outcome [7]: inactive

O=S1(=O)OCC2C(CO1)C1(Cl)C(Cl)=C(Cl)C2(Cl)C1(Cl)Cl (centres undefined)
AC50 (PGR (gene 5241)): 24.2 µM (active)
outcome [8]: inactive
outcome [1]: inactive

CCOP(=S)(OCC)SCS(=O)(=O)CC
AC50 [2]: 45 µM (active)
outcome [3]: inactive
AC50 [4]: 33.5 µM (active)
outcome [6]: inactive
outcome [5]: inactive
outcome [7]: inactive
AC50 [9]: 45.4 µM (active)
